GRK2 aptamer HTS – compounds blocking aptamer binding on GRK2 – biochemical, human GRK2, bead flow cytometry, HTS, primary screen; Beta-adrenergic receptor kinase 1 (Homo sapiens), P25098; FAM-aptamer displacement from GRK2; inhibition of aptamer binding, % at 10 µM; 0.59% of 330,000 active; AID 488847, 2010;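 active means inhibition of aptamer binding above 40%, roughly 3 SD of noise, on plates passing a quality check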;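 further: median bead fluorescence of bound FAM aptamer so fluorescent compounds give negative values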
Target sequence (P25098 whole entry, looked up): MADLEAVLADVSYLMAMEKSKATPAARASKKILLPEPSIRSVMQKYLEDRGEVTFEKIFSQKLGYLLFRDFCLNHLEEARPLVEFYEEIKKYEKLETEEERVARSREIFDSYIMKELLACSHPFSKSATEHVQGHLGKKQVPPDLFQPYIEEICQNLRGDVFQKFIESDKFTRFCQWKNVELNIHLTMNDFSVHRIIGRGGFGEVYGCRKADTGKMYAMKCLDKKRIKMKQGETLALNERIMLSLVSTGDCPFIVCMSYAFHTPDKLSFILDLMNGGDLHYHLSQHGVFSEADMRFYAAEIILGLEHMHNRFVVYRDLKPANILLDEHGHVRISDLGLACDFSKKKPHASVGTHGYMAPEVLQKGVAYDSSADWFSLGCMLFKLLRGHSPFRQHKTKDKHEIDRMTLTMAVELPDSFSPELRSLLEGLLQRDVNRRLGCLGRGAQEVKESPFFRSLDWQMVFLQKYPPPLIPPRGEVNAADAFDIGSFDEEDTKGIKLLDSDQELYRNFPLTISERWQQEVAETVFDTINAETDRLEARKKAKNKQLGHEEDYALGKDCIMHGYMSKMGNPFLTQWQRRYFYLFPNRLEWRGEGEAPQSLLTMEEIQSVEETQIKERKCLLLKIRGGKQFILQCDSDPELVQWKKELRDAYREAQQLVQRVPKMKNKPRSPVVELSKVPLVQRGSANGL
MEKK2 WT-MEK5 – modulators of MEK5 binding to wildtype MEKK2, primary screen, biochemical, multiplex bead flow cytometry, Alexa488-MEK5 | Mitogen-activated protein kinase kinase kinase 2 (Homo sapiens), Q9Y2U5 | Alexa488-MEK5 binding to MEKK2 WT; actives lie on both sides | binding response (% of control), % at 10 µM | 1.1% of 290,000 active; in the data active means binding response below about 67% or above about 130%
MEKK2 mut-MEK5 – MEK5 binding signal on mutant MEKK2 PB1, primary screen, biochemical, multiplex bead flow cytometry, Alexa488-MEK5. percent response, % at 10 µM. 0.35% of 290,000 active. Alexa488-MEK5 binding to MEKK2 mutant; in the data active means percent response above about 24%, passing the limit was not always enough
MEKK3 PB1 HTS – modulators of MEKK3-MEK5 PB1 binding, primary screen, biochemical, wildtype MEKK3, multiplex bead flow cytometry, Alexa488-MEK5 | bead-based flow cytometry, Alexa488-MEK5 binding to MEKK3; actives lie on both sides; 0 = blocked by unlabeled MEK5, 100 = vehicle | Mitogen-activated protein kinase kinase kinase 3 (Homo sapiens), Q99759 | binding response (% of control), % at 10 µM | AID 1529, 2009 | 1.4% of 290,000 active;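 active means binding response more than 3 SD above or below the average of its plate-row segment, actives on both sides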;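 further: Alexa488 bead fluorescence after subtracting the streptavidin-only scavenger bead signal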
MEKK2wt confirm – modulators of MEK5 binding to wildtype MEKK2, confirmation, biochemical, single concentration, multiplex bead flow cytometry; 2.4% of 5,900 active; binding response (% of control), % at 10 µM; shares compounds with MEKK3 PB1 HTS; Alexa488-MEK5 binding to MEKK2 WT; actives lie on both sides; AID 1892, 2009; in the data active means binding response below about 16% or above about 210%; inactive means in between
MEKK2mut-MEK5 – mutant MEKK2 PB1-MEK5 binding signal retest – biochemical, single concentration, multiplex bead flow cytometry, confirmation. shares compounds with MEKK3 PB1 HTS. Alexa488-MEK5 binding to MEKK2 mutant. percent response, % at 10 µM. 2% of 5,900 active; in the data active means percent response mostly above about 71%, no sharp cut-off; inactive means mostly below about 38%;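 further: higher means compound restores mutant binding toward wildtype level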
MEKK3 confirm – MEKK3 wild-type PB1 binding to MEK5, inhibitors, confirmation, biochemical, bead multiplex flow cytometry, single concentration, wildtype; Alexa488-MEK5 binding to MEKK3; active compounds read low; 1.8% of 5,900 active; AID 1894, 2009; binding response (% of control), % at 10 µM; shares compounds with MEKK3 PB1 HTS;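 active means binding response below 72% of control, or above a set upper limit, though filed actives all read lower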;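 further: 100% = DMSO only wells and 0% = binding blocked by excess unlabeled MEK5; lower values mean stronger disruption of MEK5 binding to MEKK3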
Numbers without * were called inactive; x = no result given; [ ] = remark or other dose. Sampled rows, rich in hits. Any-hit rate of the full collection: about 2.5%.

SMILES	GRK2 aptamer HTS	MEKK2 WT-MEK5	MEKK2 mut-MEK5	MEKK3 PB1 HTS	MEKK2wt confirm	MEKK2mut-MEK5	MEKK3 confirm
O=C(c1ccc(S(=O)(=O)Nc2ccccc2F)cc1)N1CCC1	1.0	x	x	x	x	x	x
COc1ccc(/C=N/Nc2ccc(C(F)(F)F)cc2[N+](=O)[O-])cc1O	0.0	102.0	0.0	131.0*	103.0	4.0	99.0
COc1cccc(NC(=O)CCS(=O)(=O)c2ccc(Br)cc2)c1	5.0	104.0	0.0	100.0	x	x	x
COc1ccccc1C(=O)NCCCn1cc(Br)c(C)n1	0.0	138.0*	14.0	122.0	114.0	12.0	107.0
Cc1ccc(C(=O)N2CCN=C2SCc2ccc([N+](=O)[O-])cc2)cc1C	0.0	82.0	-4.0	64.0*[inhibitor]	96.0	-2.0	98.0
COc1ccc(CN(CCc2ccccc2)Cc2ccccc2)cc1OC	3.0	109.0	10.0	104.0	x	x	x
O=C(Nc1ccc(NC(=O)c2ccc(Cl)cc2Cl)cc1)c1ccc2c(c1)OCO2	1.0	99.0	-5.0	99.0	x	x	x
COc1cc(C)ccc1OCCOCCOc1ccc([N+](=O)[O-])cc1	0.0	105.0	1.0	134.0*	104.0	-3.0	99.0
N=C(N)c1ccc(OCCCCCOc2ccc(C(=N)N)cc2)cc1	0.0	150.0*	12.0	69.0	97.0	-14.0	66.0*
COc1ccc(-c2c(C)n([O-])c3c([n+]2=O)CCCCC3)cc1	2.0	104.0	-1.0	135.0*	103.0	2.0	102.0
O=C(OCc1nc2ccccc2s1)c1ccc(Br)o1	1.0	134.0	6.0	144.0*	104.0	-1.0	101.0
COc1cc(NC(=S)NCc2ccc(S(N)(=O)=O)cc2)c(OC)cc1Cl	0.0	102.0	0.0	59.0*[inhibitor]	103.0	3.0	101.0
CCN(CC)CCCN(C(=O)c1ccc(OC)cc1)c1nc(-c2ccc(OC)cc2)cs1	0.0	165.0*	20.0	95.0	153.0	30.0	108.0
COc1ccc(CN(CC(=O)NCc2ccc(F)cc2)C(=O)c2ccco2)cc1	0.0	101.0	0.0	103.0	x	x	x
NC(=O)c1ccc(-n2nnnc2Oc2ccccc2)cc1	0.0	83.0	-9.0	81.0*[inhibitor]	103.0	4.0	105.0
c1ccc(Cn2nnc3cnccc32)cc1	0.0	121.0	9.0	83.0	x	x	x
O=C(NNS(=O)(=O)c1ccc(Br)cc1)c1ccncc1	1.0	110.0	6.0	109.0	x	x	x
O=C(O)Cn1nc(C(F)(F)F)c2c1CCCCC2	0.0	108.0	0.0	107.0	x	x	x
Cc1cc(NC(=O)C(C)Oc2ccc(Cl)cc2Cl)n(-c2ccccc2)n1 (stereo not drawn)	1.0	90.0	-3.0	95.0	x	x	x
OCC1(Cc2ccccc2)CCN(Cc2cnn(-c3ccccc3F)c2)CC1	0.0	520.0*	362.0*	107.0	110.0	0.0	102.0
CCN(CC)CCCN(C(=O)c1ccccc1C)c1nc(-c2ccc(OC)cc2)cs1	0.0	145.0*	20.0	107.0	142.0	24.0	109.0
CCCCNC(=S)N(CCN(CC)CC)Cc1cc2cc3c(cc2[nH]c1=O)OCCO3	0.0	112.0	11.0	101.0	x	x	x
CCC(CO)Oc1cc(NC(=O)c2ccc(N)cc2)c2ncn(C(C)C)c2c1 (stereo not drawn)	9.0	x	x	x	x	x	x
COc1ccc(S(=O)(=O)CCC(=O)Nc2c(C)cccc2C)cc1	6.0	103.0	-2.0	100.0	x	x	x
CCC(=C(c1ccc(OC)cc1)c1ccc(OC)cc1)c1cn(CC(O)CN(CCO)CCO)c2ccccc12 (stereo not drawn)	0.0	149.0*	9.0	106.0	158.0	36.0	108.0
SMILES	GRK2 aptamer HTS	MEKK2 WT-MEK5	MEKK2 mut-MEK5	MEKK3 PB1 HTS	MEKK2wt confirm	MEKK2mut-MEK5	MEKK3 confirm
Cc1ccc(/C=N/Nc2cc(C)nc(NCc3ccccc3)n2)cc1	0.0	199.0*	63.0*	108.0	150.0	25.0	104.0
c1csc(-c2cn3ccc4ccccc4c3n2)c1	0.0	7.0*[inhibitor]	-18.0	6.0*[inhibitor]	105.0	7.0	108.0
O=[N+]([O-])c1ccc(N/N=C/c2cn(-c3ccccc3)nc2-c2ccccc2)cc1	0.0	11.0*	27.0*	97.0	114.0	14.0	100.0
C1=C(CCNc2ncnc3c2[nH]c2ccccc23)CCCC1	0.0	143.0*	26.0	95.0	140.0	20.0	107.0
CC(C)CC(=O)N=C1SC2CS(=O)(=O)CC2N1Cc1ccccc1 (stereo not drawn)	0.0	114.0	1.0	195.0*	97.0	-8.0	98.0
Cc1oc(-c2ccccc2Cl)nc1CS(=O)CC(=O)NCc1ccco1 (stereo not drawn)	0.0	101.0	3.0	99.0	x	x	x
N#Cc1ccc(COC(=O)CSc2nnc(C3CCCCC3)n2N)cc1	2.0	105.0	6.0	102.0	x	x	x
Clc1ccccc1Cn1nnc2c(Nc3ccccc3)ncnc21	0.0	102.0	6.0	100.0	x	x	x
COc1cc2c3nnc(-c4ccc(F)cc4)c-3cn(Cc3ccc(C)cc3)c2cc1OC	0.0	179.0*	50.0*	116.0	204.0	74.0*	109.0
CCCCN(CCCC)CCNC(=O)CN1C(=O)CSc2ccc(S(=O)(=O)N3CCCCC3)cc21	0.0	107.0	2.0	101.0	x	x	x
Cc1ccc(S(=O)(=O)N(C)/C(=N/S(=O)(=O)c2ccccc2)c2ccccc2)cc1	8.0	102.0	10.0	104.0	x	x	x
